Screens as filed in PubChem.
Pf growth 96h: inhibits malaria parasite growth, 96 h | P. falciparum luciferase reporter growth, 96 h | Potency, µM (titrated, usually from 28.7 µM), for inactives: top-dose activity change, negative = inhibition, usual class: inhibitors | actives 6.9% (n = 320,000); further: potency means the concentration at half of the fitted maximal effect; on the % scale 0 is the no-effect control and ±100 the full control effect
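Parasite growth measured via integrated firefly luciferase reporter in P. falciparum. Infected erythrocytes at 2% hematocrit, 0.05% parasitemia final were treated 96 hours at 37 C under 5% CO2, and luminescence was read.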
Pf growth 48h: P. falciparum growth inhibition at 48 hours (one generation) | Potency, µM (series often up to 28.7 µM), for inactives: at the top dose activity change, negative = inhibition, hits mostly inhibitors | P. falciparum luciferase growth in erythrocytes, 48 h | actives 5.9% (n = 310,000); further: potency means the concentration at half of the fitted maximal effect; on the % scale 0 is the no-effect control and ±100 the full control effect
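Luciferase-expressing parasites in RBCs, 2% Hct / 0.1% parasitemia final; RPMI 1640 + 0.5% Albumax; 37 C, 5% CO2, one generation; luminescence read-out, lower signal = inhibition.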
Shiga toxin inh: Shiga toxin inhibition; inhibition, % at 38.7 µM; AID 2315; actives 9.2% (n = 290,000); Vero cells, Shiga toxin protein synthesis inhibition reporter; in the data active means inhibition mostly above about 28%, no sharp cut-off; inactive means mostly below about 43%; further: 0% is about no effect
CHX counter: counter-screen hit for Shiga toxin inhibitors, cycloheximide; actives 12% (n = 300,000); max response, %; AID 2314; cell reporter, cycloheximide protein synthesis inhibition counterscreen; in the data active means max response mostly above about 13%, no sharp cut-off; inactive means mostly below about 14%; further: read at 38.3 µM for the half of the compounds with a filed dose; 0% is about no effect
The depositor's hits bear a star; i = inactive; u = inconclusive; x = no result shown; [ ] = remark or other dose. The list is not random: actives were taken first. Their share in the collection is about 21%. Unless noted, the call rests on the fitted dose curve; in most records, active means well fitted inhibition curve with a large enough effect; inconclusive means small, poorly fitted or top-dose-only effect, or another doubt; inactive means no such curve, though single readings can be large or run the other way.

SMILES | Pf growth 96h | Pf growth 48h | Shiga toxin inh | CHX counter
COc1ccc(-n2c3c(cc(C(=O)N4CCN(CCO)CC4)c2=O)C(=O)CC(C)(C)C3)cc1 | 10µM* | -3% | -13 | -3
Cc1cc(C)nc(-n2nc(C)cc2NC(=O)CNCc2ccccc2)n1 | 4%[5.75 µM] | 7% | 11 | -5
Cc1cccc(NC(=O)CSc2n[nH]c(-c3cccnc3)n2)c1 | u | 16% | 28 | -4
Cc1ccc(N2CC(C(=O)OCC(=O)NNC(=O)c3ccccc3)CC2=O)cc1 (configuration not stated) | 11% | 7% | x | x
Cc1ccc(C(=O)NCC(=O)NC2CCC(C)CC2)s1 (configuration not stated) | -21% | -7% | x | x
CC(C)Cn1c(=O)c2c(nc3n2CCCN3CCc2ccccc2)n(C)c1=O | 7%[5.75 µM] | 5.2µM* | -8 | -7
CC(C)CCSc1nc(N)c(C#N)cc1C#N | -10% | 12µM* | 11 | 33*
Cc1ccc(CNC(=O)c2cc(COc3c(F)cccc3F)on2)s1 | -4% | 30% | 21 | 0
CC1CCCN(Cc2c(O)ccc3c4c(c(=O)oc23)CCCC4)C1 (configuration not stated) | 1.5µM* | 1.3µM* | 4 | -1
COc1ccc(CN2CCN(CCCc3ccccc3)C(CCO)C2)c(O)c1 (configuration not stated) | 2.9µM* | u | -7 | 1
COc1cc(/C=N/N(c2ccccc2)c2ccccc2)ccc1O | u | 5% | -3 | -3
Cc1cc(N)ccc1-n1c(C)ccc1C | 11% | 7.4µM* | -3 | 5
COc1cccc(/C=N/n2c(C)nc3ccccc32)c1OC | 38% | 2% | 38* | 21
COc1ccc(C(C)=O)cc1COC(=O)c1cc(=O)c2ccccc2o1 | 22% | 8% | 1 | -4
O=C(CN1CCN(CC(=O)Nc2cccc(F)c2)CC1)Nc1ccc(-c2ccccc2)cc1 | -18% | -16% | 3 | -2
CSc1nn(-c2ccc(C(=O)OCC(=O)NC(=O)NC(C)C)cc2)c(=S)s1 | 1% | 8% | 32 | 27*
COC(=O)c1sccc1NC(=O)Nc1ccc(OC)cc1 | 7% | 67% | 108* | 35*
CCCC(=O)NCc1ccc2c(c1)cc(C)n2C | 244% | -23% | -15 | -6
CCCCC(CC)CNCC(O)c1ccccc1 (configuration not stated) | u | u | -3 | 9
O=C(NCCCN1CCOCC1)/C(=C/c1cccs1)NC(=O)c1ccccc1 | 18% | 8% | -17 | -2
COc1ccc(CCN2CC(C(=O)NCCc3cccc(F)c3)CCC2=O)cc1 (configuration not stated) | 12% | 0% | -1 | 1
O=C(CN1CCN(c2ccc(O)cc2)CC1)NC(=O)NCc1ccco1 | u | -16% | -9 | -2
O=C(CSc1nnc(Cn2nnc(-c3ccccc3)n2)n1-c1ccccc1)Nc1ccccc1 | u | u | 8 | -2
Cc1nc(-c2ccc(C(=O)NCCO)cc2)cs1 | 116% | 177% | 40 | 37*
Cc1ccc(CN2CCN(Cc3cnc(C)[nH]3)CC2CCO)cc1 (configuration not stated) | 12µM* | -7% | -10 | 0
SMILES | Pf growth 96h | Pf growth 48h | Shiga toxin inh | CHX counter
Cc1c(CCC(=O)NCCCn2ccnc2)c(=O)oc2cc3oc4c(c3cc12)CCCC4 | u | 10µM* | 20 | 11
CC(C)(C)OC(=O)NCCCC[C@H](NC(=O)c1[nH]cnc1C(=O)Nc1ccccc1)C(=O)OC(C)(C)C | 5.2µM* | 4.7µM* | -4 | 8
CC(=O)NC(CC(=O)Nc1ccc2c(c1)OCCO2)c1ccccc1 (configuration not stated) | 64% | 40% | 52 | 20*
O=c1[nH]c2ccccc2cc1-c1nnn(-c2ccc(F)cc2)n1 | 147% | 122% | 49* | 23*
Cc1ccc2[nH]c(C(=O)N3CCC(C(N)=O)CC3)cc2c1 | 31% | -2% | x | 16
CCCOC(=O)Nc1sc2c(c1C(N)=O)CCCC2 | u | 0% | 20 | 10
Cc1cc(C(=O)CN2C(=O)C(=O)N(C3CCCC3)C2=O)c(C)n1-c1ccc(F)cc1 | -23% | u | 32 | 22
COc1ccc(Cl)cc1C(=O)NNC(=O)COC(=O)CC(NC(C)=O)c1ccccc1 (configuration not stated) | -5% | -11% | x | x
Cc1cccc(NS(=O)(=O)c2ccc(C)c(C(=O)NCc3ccccn3)c2)c1 | -11% | 2% | x | x
COC(=O)C(O)(c1ccc2c(c1)CCCN2)C(F)(F)F (configuration not stated) | 8.3µM* | x | -10 | -6
COc1cccc(-n2cc(CNCc3c(C(=O)N(C)C)nc4ccc(Cl)cn34)cn2)c1 | u | 8.3µM* | 11 | 2
O=C(N/N=C/c1cc2c(cc1Cl)OCO2)c1ccncc1 | -10% | 4% | 4 | 2
OCCN(Cc1ccccc1)Cc1nc(CC2CC2)no1 | 1.7µM* | 4% | 15 | 0
Cn1c(=O)c2sccc2n2c(CCCC(=O)N3CCN(c4ccccn4)CC3)nnc12 | 9.3µM* | u | -3 | 2
Cc1cccc(S(=O)(=O)c2c(N)n(/N=C/c3cccnc3)c3nc4ccccc4nc23)c1 | x | -20% | -26 | -3
C/C(CC(=O)Nc1ccc(Cl)cc1Cl)=N\NC(=O)c1cnccn1 | 21% | 11% | 59* | 32*
COc1ccccc1N1CCN(CC(=O)Nc2ccccc2C(=O)NC(C)c2ccccc2)CC1 (configuration not stated) | u | 12µM* | x | x
COc1ccc(-c2nc3ccccn3c2C=O)cc1 | 55% | 219% | 70* | 45*
Fc1ccc(OCc2nc3ccccc3s2)cc1 | u | i | 114* | 52*
COc1ccccc1N1CCN(C(c2cccs2)C(C)NS(=O)(=O)c2ccccc2)CC1 (configuration not stated) | 7.4µM* | u | 3 | -1
COc1ccc(NC(=S)/N=C(\N)Nc2nc(C)c3ccc(C)cc3n2)cc1 | -12% | 12µM* | -3 | 3
O=C1CCC(C(=O)N2CCc3c(Cl)cccc3C2)CN1CCCN1CCOCC1 (configuration not stated) | -25% | -14% | -16 | 11
N=c1oc2ccccc2cc1C(=O)NC1CCCCCC1 | 45% | u | 123* | 56*
COc1ccc(Cl)cc1NC(=O)CNCC(c1ccccc1)N(C)C (configuration not stated) | -13% | -1% | 16 | -1
CCCCCn1nnc2c(=O)oc3ccccc3c21 | 12% | -3% | 5 | -5
SMILES | Pf growth 96h | Pf growth 48h | Shiga toxin inh | CHX counter
O=C(NC(=S)NC1CCS(=O)(=O)C1)c1cccs1 (configuration not stated) | 7% | 2% | 24 | -1
Cc1ccc(CN2CC(C(=O)NCCCSc3ccccc3)CC2=O)cc1 (configuration not stated) | 1% | 14% | -38 | 2
CC(C)(C)c1cc(NC(=O)COC(=O)c2ccc3c(=O)n4c(nc3c2)CCC4)n(-c2ccccc2)n1 | 6% | 2% | 29 | 16*
O=C(COc1ccc(S(=O)(=O)NC2CCCCC2)cc1)NC1CCCCC1 | u | 15µM* | -2 | -3
Cn1c(=O)n(CC(=O)O)c(=O)c2c1nc1n2CCCN1CCc1ccccc1 | u | -14% | -6 | -2
COc1cc2c(cc1OC)CN(C(C)C(=O)N1CCc3ccccc31)CC2 (configuration not stated) | u | x | -14 | -3
